Assay outcomes deposited in PubChem BioAssay by several laboratories.
Insulin prom up = MIN6 insulin promoter up-regulation. MIN6 insulin promoter-GFP reporter, high-content imaging; stronger effect = higher value. z-score at 5 µM. 190,000 tested, 0.3% active;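 active = z-score above 3 at 5 µM with at least 500 cells counted in the well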
L major viab = Leishmania major promastigote growth inhibition | Leishmania major promastigotes, resazurin fluorescence viability | 200,000 tested, 9% active | AID 1063 | inhibition, % at 10 µM; in the data active = inhibition above about 50%;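 also: promastigotes grown with compound for 44 hours at 28 °C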
WT yeast gro inh = growth inhibition of WT yeast, mitochondrial fusion screen. inhibition, % at 10 µM. mitochondrial fusion phenotypic screen, WT strain. 190,000 tested, 2.1% active; in the data active = inhibition above about 58%; tested in S. cerevisiae
INS promoter inh = TRM-6 insulin promoter activity inhibition; 130,000 tested, 0.9% active; inhibition, % at 2 µM; TRM-6 cells (human fetal islet line), insulin promoter-eGFP reporter, imaging; reporter expression induced with tamoxifen; AID 1273;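 active = inhibition above the mean plus 3 SD, with well images judged a real hit on visual review, cut at about 60% in these data, passing the limit was not always enough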
ROMK mod = human ROMK K+ channel modulation, primary screen. B-score at 10 µM. 130,000 tested, 2% active. Tet-inducible ROMK, thallium flux fluorescence; actives lie on both sides. P48048;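 active = signal ratio slope over the read window, or its plate-corrected B-score, at least 3 SD from the plate mean, either direction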;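 also: B-score of the F/F0 ratio slope over 7 to 12 s after thallium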
Target sequence (P48048 whole entry, looked up): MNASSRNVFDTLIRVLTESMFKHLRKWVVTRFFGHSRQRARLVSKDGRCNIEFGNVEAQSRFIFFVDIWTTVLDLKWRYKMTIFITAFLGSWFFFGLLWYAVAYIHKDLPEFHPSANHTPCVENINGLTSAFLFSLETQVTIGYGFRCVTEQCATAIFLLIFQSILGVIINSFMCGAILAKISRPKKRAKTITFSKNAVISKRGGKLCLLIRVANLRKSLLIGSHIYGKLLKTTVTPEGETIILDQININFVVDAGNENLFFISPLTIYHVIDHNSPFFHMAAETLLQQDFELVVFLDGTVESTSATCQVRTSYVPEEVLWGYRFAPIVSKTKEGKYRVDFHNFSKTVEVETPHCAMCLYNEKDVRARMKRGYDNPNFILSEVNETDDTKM
Cl transport mod = modulators of human KCC2 chloride dependent transport. KCC2 cells, thallium flux FluoZin-2 fluorescence. B-score of Tl+ flux slope (higher = more flux/activation; lower = inhibition) at 10 µM. 190,000 tested, 2.2% active. AID 1456;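 active = thallium flux slope and its plate-corrected score both differing from the plate sample mean at a set confidence after two filtering rounds, in either direction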;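 also: slope of fluorescence scaled to starting intensity during 10 to 20 s after thallium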
An asterisk follows results filed as active; / = not tested or not shown. Most compounds without a hit are left out; they make up all but 12% or so of the library.

SMILES	Insulin prom up	L major viab	WT yeast gro inh	INS promoter inh	ROMK mod	Cl transport mod
CCN(CC)C(=O)Oc1ccc2ccccc2c1Br	-0.15	-3.1	30.2	-7.1	0.00447	-1.14
CCNC(=S)NS(=O)(=O)c1ccc(CC)cc1	-0.06	-4.8	16.9	33.3	/	/
Cc1cc(C)nc(N2CCC(C(=O)Nc3ccc(Oc4ccccc4)cc3)CC2)n1	0.27	1.7	17.7	-39.5	0.994	1.67
COC(=O)Cc1ccc(NC(=S)NCc2cccc(OC)c2)cc1	-0.13	-5.0	-6.1	/	-1.62	0.0828
Cc1cccc(-c2ncc(CN3CCN(CCC(C)C)C(CCO)C3)cn2)c1 (centres undefined)	0.28	73.8*	13.5	/	-0.582	0.379
Cc1ccc(CN2CCC(c3cc(-c4cccs4)n[nH]3)CC2)cc1	-0.62	94.1*	38.3	-46.1	/	-1.4
O=C(NC(=S)Nc1cccc(Cl)c1N1CCCCC1)c1ccco1	-0.7	37.9	8.8	-16.7	/	6.71*
CC1CCN(C(=O)CN(c2ccc(Cl)c(C(F)(F)F)c2)S(C)(=O)=O)CC1	-0.59	68.9*	-1.7	48.6	-0.808	-0.0568
O=C(COc1ccc(Cl)cc1Br)NNC(=O)C(=O)N1CCCCC1	1.73	-11.2	-3.1	-61.5	/	/
c1ccc2cc(CN3CCOCC3)ccc2c1	-0.55	54.0*	0.7	-18.9	0.319	0.378
S=C(NCc1ccc2c(c1)OCO2)NCc1ccc2c(c1)OCO2	-0.2	7.1	6.5	-13.3	0.269	1.14
COc1ccc(OCCCNCCc2ccccc2)cc1	0.14	-10.5	-3.3	/	-0.9	-1.55
CCOc1ccc(CCNC(=O)c2ccc(CNS(=O)(=O)c3ccccc3)cc2)cc1OCC	0.44	52.7*	4.2	13.9	0.312	-0.191
C/C(=N\NC(=S)NCc1ccccc1)c1ccc(C(C)(C)C)cc1	/	12.7	63.2*	18.2	-0.0359	1.35
CCCC(=O)OCCNc1cc(Sc2nc3ccccc3[nH]2)c2nonc2c1[N+](=O)[O-]	-0.02	52.8*	3.7	-60.0	-2.88	-2.67
Cc1ccn2c(c1)nc(=S)n2C(=O)c1ccco1	0.75	-2.6	3.9	0.0	0.242	1.07
COc1ccc(Nc2nnc(SCC(=O)c3cc(C)n(CC4CCCO4)c3C)s2)cc1 (centres undefined)	/	50.1*	-0.5	12.7	-0.516	-1.95
CCOC(=O)C1(Cc2ccccc2)CCN(Cc2cccc(OC)c2O)CC1	0.52	67.5*	1.7	/	-1.09	0.258
O=C(NC1(C(=O)NC2CCCC2)CCCCC1)c1ccc2c(c1)OCO2	0.34	57.5*	12.3	-18.8	/	0.443
Cc1cc(S(=O)(=O)Nc2cc(C)c(O)c(C)c2)c(C)s1	-0.59	100.4*	17.4	25.8	-1.42	0.0428
Cc1noc(C)c1S(=O)(=O)N(CC(=O)NCc1ccc2c(c1)OCO2)c1ccc(C(C)C)cc1	1.35	26.1	17.8	/	/	-3.64
O=C(NC(Cc1ccc(F)cc1)C(=O)O)c1ccccc1 (centres undefined)	0.02	70.4*	0.1	-3.5	/	-1.02
CNC(=O)COC(=O)[C@@H](Nc1ccc(S(=O)(=O)N2CCOCC2)cc1[N+](=O)[O-])C(C)C	-0.18	54.9*	-13.1	38.5	0.0798	0.249
O=C1CC(N2C(=O)/C(=C/C=C/c3ccccc3)SC2=S)C(=O)N1c1ccccc1 (centres undefined)	-0.22	56.2*	-10.2	7.4	/	-0.396
COc1ccc(C(NC(=O)C(C)C)c2c(O)ccc3ccccc23)cc1OC (centres undefined)	0.15	99.1*	3.0	/	-0.917	0.994
SMILES	Insulin prom up	L major viab	WT yeast gro inh	INS promoter inh	ROMK mod	Cl transport mod
O=S(=O)(Cc1ccccc1)Nc1ccc(Br)cn1	0.23	-7.2	-2.6	-44.2	0.759	0.0924
Cc1cc(=O)oc2c(CN3CCC(C)CC3)c(O)c(Cl)cc12	0.58	-0.4	-0.5	21.4	-0.982	0.126
CC(=O)N1/C(=C/c2ccc(N(C)C)cc2)C(=O)c2ccccc21	-0.6	100.3*	62.6*	13.3	/	-0.724
C=CCSc1nnc2nc3[nH]c4c(C)cccc4c3nn12	-0.87	71.8*	11.2	-23.3	/	0.316
Cc1ccnc(NC(=O)c2ccc(Cl)c(NC(=O)CCc3ccccc3)c2)c1	0.18	26.1	41.9	/	0.716	-0.73
COc1ccc(Nc2nc(NCc3ccco3)nc(N/N=C/c3ccc(O)cc3)n2)cc1	0.36	8.7	3.0	-40.0	-0.549	-0.361
CCOc1ccc(C2=NNC(c3cccs3)=Nc3ccc(OC)cc32)cc1OCC	-1.08	67.0*	14.1	12.5	/	-0.056
COc1ccccc1-n1cnc2sc(-c3ccccc3)cc2c1=O	-0.42	-4.5	75.0*	/	/	0.0653
Cc1ccc(C(=O)N2CCN(c3ccc(C(F)(F)F)cn3)CC2)cc1	0.48	-5.3	-3.0	17.1	/	0.874
COc1ccc(NS(=O)(=O)c2cccc(C(=O)N/N=C(\C)c3ccncc3)c2)cc1	0.54	58.6*	-6.3	24.3	0.38	-0.0976
Cc1c(C2C(C#N)=C(N)N(c3ccccc3C#N)C3=C2C(=O)CCC3)cnn1C (centres undefined)	0.09	34.5	0.4	2.8	0.421	-1.11
CC(c1cccs1)N(Cc1ccco1)C(=S)Nc1ccccc1Cl (centres undefined)	-0.67	4.0	63.4*	-13.3	-0.347	-0.00662
CS(=O)(=O)Oc1ccc2c(c1)O/C(=C\C=C\c1ccccc1)C2=O	-0.31	/	/	/	/	-0.0374
CCCc1nnc(SCC(=O)N2C(C)CCCC2C)n1CCCOC (centres undefined)	-0.33	-2.9	1.5	32.4	/	-0.419
CC(=O)c1c(C)nc2ccc(Cl)cn12	/	-6.1	9.4	22.9	0.0458	-0.103
CC1CCCN(S(=O)(=O)c2coc(C(N)=O)c2)C1 (centres undefined)	-0.45	-3.2	2.1	/	/	-0.565
COc1ccccc1OCC(=O)N/N=C1/SCC(=O)N1Cc1ccccc1	-0.55	7.9	-14.6	20.8	0.522	-1.49
CC1CCN(S(=O)(=O)c2ccc(NC(=O)c3cccs3)cc2)CC1	-1.09	42.0	-12.2	3.9	/	-1.15
O=C(Nc1ncccn1)C1c2ccccc2Oc2ccccc21	1.15	55.2*	-9.4	-28.2	/	0.0656
CCOC(=O)CNC(=O)Cc1ccc(Cl)cc1	-0.05	/	/	/	/	-0.0386
O=C1c2[nH]nc(-c3ccccc3O)c2C(c2cccc(Cl)c2)N1Cc1ccco1 (centres undefined)	0.2	79.0*	30.9	/	-1.29	/
CCCNS(=O)(=O)c1ccc(OCC(=O)NCc2ccc3c(c2)OCO3)cc1	-0.75	3.3	1.1	29.7	/	/
COc1ccc(S(=O)(=O)Cc2ccc(C(=O)N3CCN(c4cc(Cl)ccc4C)CC3)o2)cc1	1.38	-6.5	41.5	/	/	-0.00843
Nc1cccn2c(-c3ccc(Cl)cc3)cnc12	0.71	72.8*	1.1	-133.3	-0.472	-1.33
COC(=O)C1=C(C)N=C2SC(C#N)=C(N)N2C1c1cc(OC)c(OC)c(OC)c1 (centres undefined)	-0.18	-0.4	-19.0	/	-0.79	0.37
Nc1c(C(=O)NC2CC2)c2nc3ccccc3nc2n1-c1ccc2c(c1)OCO2	0.96	97.1*	7.3	-44.4	1.18	-0.648
CCOc1ccc(-c2c(C#N)c(N)nc3sc(C(=O)c4ccccc4)c(N)c23)cc1	9.11*	/	/	/	/	-0.131
